Data published in article PMC7862700, “An all-to-all approach to the identification of sequence-specific readers for epigenetic DNA modifications on cytosine”.

Key:
Assay in all cases: DAPPL (digital affinity profiling via proximity ligation, sequencing); 10 mM Tris-HCl pH 7.5, 50 mM NaCl, 1 mM DTT, 4% glycerol, room temperature, 30 min; GST-TFs on glutathione beads, 16-mer random dsDNA library, 0.1% formaldehyde crosslink after washing; high values mean tight binding
[1] = molecular target: T1, FLI1 (Homo sapiens, UniProt Q01543 1-452); details: protein: recombinant; tags: N-terminal GST; dsDNA, one strand shown
T1 sequence: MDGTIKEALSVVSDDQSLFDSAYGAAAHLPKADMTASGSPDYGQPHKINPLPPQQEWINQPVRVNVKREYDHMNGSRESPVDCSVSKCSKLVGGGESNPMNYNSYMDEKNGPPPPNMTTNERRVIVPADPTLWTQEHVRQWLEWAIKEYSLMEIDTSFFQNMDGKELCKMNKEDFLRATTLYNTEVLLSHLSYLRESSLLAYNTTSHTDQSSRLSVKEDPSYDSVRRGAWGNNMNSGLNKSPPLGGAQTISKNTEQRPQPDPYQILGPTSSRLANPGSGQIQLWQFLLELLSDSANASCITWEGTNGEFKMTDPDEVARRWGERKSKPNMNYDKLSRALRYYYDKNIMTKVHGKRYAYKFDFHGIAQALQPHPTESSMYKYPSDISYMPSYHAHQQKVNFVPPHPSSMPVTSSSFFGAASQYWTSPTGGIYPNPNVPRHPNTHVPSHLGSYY
In short: (§1)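 A tag-only sample was pooled with DNA-barcoded human transcription factors that had been expressed in yeast as GST fusions and captured on glutathione beads. The pools were incubated for 30 min at room temperature with 200 nmole of a random double-stranded 16-mer DNA library in Tris/NaCl/DTT/glycerol buffer, then washed, crosslinked with 0.1% formaldehyde, proximity-ligated (BsaI/T4 ligase, 1 h, 37 °C), PCR-amplified and sequenced on an Illumina NextSeq500. Binding signal is each hexamer's read frequency for a factor divided by its frequency for the tag-only sample.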

[2] = molecular target: T2, ELK1 (Homo sapiens, UniProt P19419 1-428); details: protein: recombinant; tags: N-terminal GST; dsDNA, one strand shown
T2 sequence: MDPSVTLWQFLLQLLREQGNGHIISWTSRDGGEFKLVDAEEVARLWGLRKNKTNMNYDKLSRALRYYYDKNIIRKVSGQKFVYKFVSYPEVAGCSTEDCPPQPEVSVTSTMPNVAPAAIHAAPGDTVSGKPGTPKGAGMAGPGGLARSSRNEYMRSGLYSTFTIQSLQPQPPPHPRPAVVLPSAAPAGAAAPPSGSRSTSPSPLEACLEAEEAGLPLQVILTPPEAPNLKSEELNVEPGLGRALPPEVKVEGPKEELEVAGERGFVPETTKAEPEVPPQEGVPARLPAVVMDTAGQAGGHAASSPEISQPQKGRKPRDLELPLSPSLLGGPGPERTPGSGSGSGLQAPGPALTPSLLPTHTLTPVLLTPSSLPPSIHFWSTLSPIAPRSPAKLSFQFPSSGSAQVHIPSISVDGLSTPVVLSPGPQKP
In short: as §1

[3] = molecular target: T3, GABPA (Homo sapiens, UniProt Q06546 1-454); details: protein: recombinant; tags: N-terminal GST; dsDNA, one strand shown
T3 sequence: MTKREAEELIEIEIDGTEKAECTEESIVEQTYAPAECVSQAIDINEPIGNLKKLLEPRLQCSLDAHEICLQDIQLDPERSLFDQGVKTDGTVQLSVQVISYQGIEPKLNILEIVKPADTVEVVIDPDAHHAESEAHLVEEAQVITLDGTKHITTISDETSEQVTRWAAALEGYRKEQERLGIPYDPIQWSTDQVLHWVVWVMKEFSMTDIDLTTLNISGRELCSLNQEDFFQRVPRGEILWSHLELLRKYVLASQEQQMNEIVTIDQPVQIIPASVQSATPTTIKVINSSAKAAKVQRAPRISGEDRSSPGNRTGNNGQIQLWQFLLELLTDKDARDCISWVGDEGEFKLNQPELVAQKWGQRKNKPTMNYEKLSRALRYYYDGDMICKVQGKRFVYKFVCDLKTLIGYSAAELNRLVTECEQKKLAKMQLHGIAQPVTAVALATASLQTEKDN
In short: as §1

[4] = molecular target: T4, ERG (Homo sapiens, UniProt P11308 1-479); details: protein: recombinant; tags: N-terminal GST; dsDNA, one strand shown
T4 sequence: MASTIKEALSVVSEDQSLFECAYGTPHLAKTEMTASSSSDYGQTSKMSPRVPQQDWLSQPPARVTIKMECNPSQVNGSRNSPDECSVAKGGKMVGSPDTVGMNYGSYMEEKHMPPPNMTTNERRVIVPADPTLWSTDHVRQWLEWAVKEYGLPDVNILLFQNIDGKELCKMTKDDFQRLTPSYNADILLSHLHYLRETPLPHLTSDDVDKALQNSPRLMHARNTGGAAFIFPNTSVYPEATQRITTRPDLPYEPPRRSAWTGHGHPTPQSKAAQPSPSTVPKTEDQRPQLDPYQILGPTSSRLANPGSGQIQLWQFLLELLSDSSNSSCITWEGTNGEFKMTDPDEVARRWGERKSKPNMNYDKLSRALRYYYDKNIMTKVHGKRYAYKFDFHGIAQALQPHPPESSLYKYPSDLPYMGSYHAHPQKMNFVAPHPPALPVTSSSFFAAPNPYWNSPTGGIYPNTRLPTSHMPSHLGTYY
In short: as §1

[5] = molecular target: ELF1 (Homo sapiens, UniProt P32519 1-619); details: protein: recombinant; tags: N-terminal GST; dsDNA, one strand shown
In short: as §1

[6] = molecular target: T5, EHF (Homo sapiens, UniProt Q9NZC4 1-300); details: protein: recombinant; tags: N-terminal GST; dsDNA, one strand shown
T5 sequence: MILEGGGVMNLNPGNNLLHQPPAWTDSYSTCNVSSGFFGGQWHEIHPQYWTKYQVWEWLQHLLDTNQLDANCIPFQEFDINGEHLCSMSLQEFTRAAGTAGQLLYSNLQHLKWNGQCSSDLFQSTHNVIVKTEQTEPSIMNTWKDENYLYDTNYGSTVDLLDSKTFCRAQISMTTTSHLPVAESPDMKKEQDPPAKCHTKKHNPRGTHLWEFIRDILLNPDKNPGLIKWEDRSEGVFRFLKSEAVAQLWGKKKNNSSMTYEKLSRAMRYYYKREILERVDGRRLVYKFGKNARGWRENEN
In short: as §1

[7] = molecular target: SPI1 (Homo sapiens, UniProt P17947 1-270); details: protein: recombinant; tags: N-terminal GST; dsDNA, one strand shown
In short: as §1

[8] = molecular target: SPIB (Homo sapiens, UniProt Q01892 1-262); details: protein: recombinant; tags: N-terminal GST; dsDNA, one strand shown
In short: as §1

[9] = molecular target: T6, ELK3 (Homo sapiens, UniProt P41970 1-407); details: protein: recombinant; tags: N-terminal GST; dsDNA, one strand shown
T6 sequence: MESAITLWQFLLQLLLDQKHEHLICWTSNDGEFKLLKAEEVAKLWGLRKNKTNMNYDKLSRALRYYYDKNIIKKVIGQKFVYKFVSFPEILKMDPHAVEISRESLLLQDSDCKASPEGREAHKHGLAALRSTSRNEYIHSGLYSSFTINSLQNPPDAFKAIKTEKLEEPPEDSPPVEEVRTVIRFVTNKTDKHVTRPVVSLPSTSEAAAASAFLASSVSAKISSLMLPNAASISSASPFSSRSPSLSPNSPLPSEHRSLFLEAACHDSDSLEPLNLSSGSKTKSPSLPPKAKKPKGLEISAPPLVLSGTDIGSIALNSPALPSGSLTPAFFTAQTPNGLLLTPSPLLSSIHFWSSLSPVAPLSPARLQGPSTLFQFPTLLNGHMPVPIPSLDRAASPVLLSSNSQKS
In short: as §1

[10] = molecular target: T7, FEV (Homo sapiens, UniProt Q99581 1-238); details: protein: recombinant; tags: N-terminal GST; dsDNA, one strand shown
T7 sequence: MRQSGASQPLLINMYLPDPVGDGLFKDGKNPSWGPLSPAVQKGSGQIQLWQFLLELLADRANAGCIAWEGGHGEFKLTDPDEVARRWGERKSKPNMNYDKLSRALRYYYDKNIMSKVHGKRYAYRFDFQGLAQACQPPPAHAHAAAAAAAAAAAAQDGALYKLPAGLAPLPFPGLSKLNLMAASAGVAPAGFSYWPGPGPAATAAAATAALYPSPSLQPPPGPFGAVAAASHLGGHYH
In short: as §1

[11] = molecular target: ETV5 (Homo sapiens, UniProt P41161 1-510); details: protein: recombinant; tags: N-terminal GST; dsDNA, one strand shown
In short: as §1

[12] = molecular target: HSF1 (Homo sapiens, UniProt Q00613 1-529); details: protein: recombinant; tags: N-terminal GST; chain copies: 3; dsDNA, one strand shown
In short: as §1

[13] = molecular target: T8, SPIC (Homo sapiens, UniProt Q8N5J4 1-248); details: protein: recombinant; tags: N-terminal GST; dsDNA, one strand shown
T8 sequence: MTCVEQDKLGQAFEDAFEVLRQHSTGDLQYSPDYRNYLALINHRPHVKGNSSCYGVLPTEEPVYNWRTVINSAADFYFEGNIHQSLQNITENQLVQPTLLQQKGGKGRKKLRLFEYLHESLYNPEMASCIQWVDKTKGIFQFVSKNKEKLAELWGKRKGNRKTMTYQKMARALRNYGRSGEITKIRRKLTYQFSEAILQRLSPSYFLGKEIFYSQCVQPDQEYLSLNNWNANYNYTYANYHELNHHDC
In short: as §1

[14] = molecular target: ELF4 (Homo sapiens, UniProt Q99607 1-663); details: protein: recombinant; tags: N-terminal GST; dsDNA, one strand shown
In short: as §1

[15] = molecular target: T9, ELK4 (Homo sapiens, UniProt P28324-2 1-405); details: protein: recombinant; tags: N-terminal GST; dsDNA, one strand shown
T9 sequence: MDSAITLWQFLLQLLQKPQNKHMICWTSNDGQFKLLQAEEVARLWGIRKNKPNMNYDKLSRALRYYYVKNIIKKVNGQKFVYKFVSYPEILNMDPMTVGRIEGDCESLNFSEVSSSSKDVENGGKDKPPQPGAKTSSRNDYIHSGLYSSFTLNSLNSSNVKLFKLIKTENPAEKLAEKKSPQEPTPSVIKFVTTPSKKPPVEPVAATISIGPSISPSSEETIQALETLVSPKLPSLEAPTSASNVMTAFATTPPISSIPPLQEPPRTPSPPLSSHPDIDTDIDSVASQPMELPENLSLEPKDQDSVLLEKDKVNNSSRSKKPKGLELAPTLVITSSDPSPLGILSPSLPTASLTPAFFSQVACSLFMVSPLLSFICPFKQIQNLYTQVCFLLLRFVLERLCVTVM
In short: as §1

[16] = molecular target: T10, ETV2 (Homo sapiens, UniProt O00321 1-342); details: protein: recombinant; tags: N-terminal GST; dsDNA, one strand shown
T10 sequence: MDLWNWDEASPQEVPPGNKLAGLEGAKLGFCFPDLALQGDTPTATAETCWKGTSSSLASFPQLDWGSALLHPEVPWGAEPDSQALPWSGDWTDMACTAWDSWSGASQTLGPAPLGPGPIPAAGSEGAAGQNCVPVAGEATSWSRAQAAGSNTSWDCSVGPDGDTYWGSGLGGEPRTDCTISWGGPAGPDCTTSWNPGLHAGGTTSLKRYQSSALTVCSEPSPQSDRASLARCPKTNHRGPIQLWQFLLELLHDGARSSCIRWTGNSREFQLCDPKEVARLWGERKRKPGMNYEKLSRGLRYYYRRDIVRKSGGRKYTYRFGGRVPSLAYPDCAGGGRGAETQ
In short: as §1

[17] = molecular target: T11, ELF3 (Homo sapiens, UniProt P78545 1-371); details: protein: recombinant; tags: N-terminal GST; dsDNA, one strand shown
T11 sequence: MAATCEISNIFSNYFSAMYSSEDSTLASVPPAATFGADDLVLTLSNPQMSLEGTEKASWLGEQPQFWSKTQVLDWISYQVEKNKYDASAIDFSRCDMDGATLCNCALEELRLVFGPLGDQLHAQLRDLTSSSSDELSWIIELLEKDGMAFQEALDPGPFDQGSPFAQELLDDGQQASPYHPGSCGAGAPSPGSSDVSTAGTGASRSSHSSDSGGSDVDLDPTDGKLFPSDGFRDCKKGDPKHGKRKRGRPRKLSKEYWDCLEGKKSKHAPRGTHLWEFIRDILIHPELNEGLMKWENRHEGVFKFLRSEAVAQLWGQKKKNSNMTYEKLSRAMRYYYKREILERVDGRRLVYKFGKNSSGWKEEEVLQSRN
In short: as §1

[18] = molecular target: CRX (Homo sapiens, UniProt O43186 1-299); details: protein: recombinant; tags: N-terminal GST; dsDNA, one strand shown
In short: as §1

[19] = molecular target: ETV1 (Homo sapiens, UniProt P50549 1-477); details: protein: recombinant; tags: N-terminal GST; dsDNA, one strand shown
In short: as §1

Chain of ELF4 (Q99607 whole entry): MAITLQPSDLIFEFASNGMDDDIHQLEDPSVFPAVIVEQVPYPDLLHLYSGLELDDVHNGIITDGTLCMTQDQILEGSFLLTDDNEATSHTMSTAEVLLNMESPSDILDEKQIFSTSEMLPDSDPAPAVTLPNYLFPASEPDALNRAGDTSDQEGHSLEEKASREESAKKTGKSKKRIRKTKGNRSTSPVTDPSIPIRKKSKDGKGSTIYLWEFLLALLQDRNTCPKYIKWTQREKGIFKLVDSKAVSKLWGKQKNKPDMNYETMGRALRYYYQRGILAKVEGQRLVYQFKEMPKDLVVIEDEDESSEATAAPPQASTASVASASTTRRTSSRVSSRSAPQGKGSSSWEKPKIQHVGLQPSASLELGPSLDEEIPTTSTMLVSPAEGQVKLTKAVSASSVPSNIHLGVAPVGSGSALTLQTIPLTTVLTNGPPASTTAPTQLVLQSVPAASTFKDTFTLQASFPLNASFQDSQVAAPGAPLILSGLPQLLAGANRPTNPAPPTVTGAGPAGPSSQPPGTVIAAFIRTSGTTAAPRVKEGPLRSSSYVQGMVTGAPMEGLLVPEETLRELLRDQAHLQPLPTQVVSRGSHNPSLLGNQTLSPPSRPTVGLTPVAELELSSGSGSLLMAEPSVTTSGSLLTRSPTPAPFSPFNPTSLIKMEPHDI
Chain of ETV1 (P50549 whole entry): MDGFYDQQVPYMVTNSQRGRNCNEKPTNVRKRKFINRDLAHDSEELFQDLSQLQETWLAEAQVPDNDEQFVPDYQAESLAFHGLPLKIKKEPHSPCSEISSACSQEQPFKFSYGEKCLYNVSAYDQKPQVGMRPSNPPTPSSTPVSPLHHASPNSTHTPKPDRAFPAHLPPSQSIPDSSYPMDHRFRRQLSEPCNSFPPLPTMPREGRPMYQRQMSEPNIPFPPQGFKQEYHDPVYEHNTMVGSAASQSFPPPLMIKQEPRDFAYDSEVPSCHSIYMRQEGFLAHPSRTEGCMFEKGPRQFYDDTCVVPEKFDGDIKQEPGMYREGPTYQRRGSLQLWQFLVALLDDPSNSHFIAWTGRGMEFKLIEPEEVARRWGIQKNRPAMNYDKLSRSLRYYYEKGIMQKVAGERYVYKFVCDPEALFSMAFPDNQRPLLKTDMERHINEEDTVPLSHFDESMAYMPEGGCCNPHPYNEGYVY
Chain of ELF1 (P32519 whole entry): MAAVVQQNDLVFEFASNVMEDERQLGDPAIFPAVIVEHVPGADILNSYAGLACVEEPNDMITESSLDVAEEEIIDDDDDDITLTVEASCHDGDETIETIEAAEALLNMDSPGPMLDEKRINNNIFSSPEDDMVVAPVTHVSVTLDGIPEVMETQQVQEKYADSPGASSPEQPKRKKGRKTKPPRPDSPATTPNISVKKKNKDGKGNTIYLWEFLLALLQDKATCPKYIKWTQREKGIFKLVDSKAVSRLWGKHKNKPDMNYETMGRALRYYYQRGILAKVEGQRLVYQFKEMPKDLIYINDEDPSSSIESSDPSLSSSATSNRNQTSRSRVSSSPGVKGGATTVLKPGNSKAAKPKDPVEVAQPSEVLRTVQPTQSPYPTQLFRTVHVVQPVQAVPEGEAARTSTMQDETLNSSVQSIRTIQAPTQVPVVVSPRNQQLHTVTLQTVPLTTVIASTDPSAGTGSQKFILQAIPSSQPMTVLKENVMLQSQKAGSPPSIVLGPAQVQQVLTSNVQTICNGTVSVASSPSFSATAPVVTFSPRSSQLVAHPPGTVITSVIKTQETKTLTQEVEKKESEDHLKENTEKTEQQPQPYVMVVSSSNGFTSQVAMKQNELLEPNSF
Chain of HSF1 (Q00613 whole entry): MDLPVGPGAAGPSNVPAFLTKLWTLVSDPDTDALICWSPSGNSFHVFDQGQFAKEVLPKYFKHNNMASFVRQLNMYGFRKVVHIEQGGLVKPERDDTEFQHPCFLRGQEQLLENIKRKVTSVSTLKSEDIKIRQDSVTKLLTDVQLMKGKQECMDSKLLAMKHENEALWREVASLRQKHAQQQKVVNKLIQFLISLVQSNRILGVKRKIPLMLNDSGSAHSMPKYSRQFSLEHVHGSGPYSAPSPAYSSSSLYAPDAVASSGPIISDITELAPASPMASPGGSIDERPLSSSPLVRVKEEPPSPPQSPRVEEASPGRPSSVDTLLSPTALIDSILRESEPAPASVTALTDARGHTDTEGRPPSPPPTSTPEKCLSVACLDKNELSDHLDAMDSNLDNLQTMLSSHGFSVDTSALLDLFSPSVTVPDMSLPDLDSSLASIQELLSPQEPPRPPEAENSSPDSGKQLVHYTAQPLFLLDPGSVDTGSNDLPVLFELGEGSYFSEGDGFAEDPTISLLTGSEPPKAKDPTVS
Chain of ETV5 (P41161 whole entry): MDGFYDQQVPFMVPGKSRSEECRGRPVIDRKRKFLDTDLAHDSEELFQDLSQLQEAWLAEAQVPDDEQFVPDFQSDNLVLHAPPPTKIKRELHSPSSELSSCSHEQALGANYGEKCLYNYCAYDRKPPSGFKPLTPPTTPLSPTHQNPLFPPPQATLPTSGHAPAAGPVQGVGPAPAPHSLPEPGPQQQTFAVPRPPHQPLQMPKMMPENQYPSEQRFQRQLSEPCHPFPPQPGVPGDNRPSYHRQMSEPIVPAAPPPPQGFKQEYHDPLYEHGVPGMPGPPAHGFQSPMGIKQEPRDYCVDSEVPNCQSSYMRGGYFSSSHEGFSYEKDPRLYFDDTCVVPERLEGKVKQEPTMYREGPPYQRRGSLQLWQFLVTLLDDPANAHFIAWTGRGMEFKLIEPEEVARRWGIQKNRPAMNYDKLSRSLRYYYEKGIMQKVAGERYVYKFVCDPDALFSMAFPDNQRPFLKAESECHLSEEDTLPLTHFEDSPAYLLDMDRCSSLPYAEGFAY
Chain of CRX (O43186 whole entry): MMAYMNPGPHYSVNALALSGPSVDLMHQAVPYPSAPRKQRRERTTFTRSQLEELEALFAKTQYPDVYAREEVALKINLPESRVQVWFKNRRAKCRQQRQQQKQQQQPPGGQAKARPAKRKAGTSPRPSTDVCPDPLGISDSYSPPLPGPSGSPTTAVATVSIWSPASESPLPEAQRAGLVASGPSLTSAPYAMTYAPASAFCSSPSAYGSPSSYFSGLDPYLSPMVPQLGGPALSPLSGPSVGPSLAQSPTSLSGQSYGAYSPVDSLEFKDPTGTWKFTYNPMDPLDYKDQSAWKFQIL
Chain of SPIB (Q01892 whole entry): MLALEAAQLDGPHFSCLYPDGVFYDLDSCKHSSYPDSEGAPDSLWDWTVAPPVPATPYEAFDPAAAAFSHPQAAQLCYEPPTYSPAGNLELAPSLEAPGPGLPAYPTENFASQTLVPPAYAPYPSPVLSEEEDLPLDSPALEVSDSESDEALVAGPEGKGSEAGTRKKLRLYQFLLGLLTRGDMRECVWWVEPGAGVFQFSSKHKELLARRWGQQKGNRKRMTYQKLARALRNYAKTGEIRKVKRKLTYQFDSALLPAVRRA

For TTCAAG, the binding signal [1] was 1.22 fold enrichment (6-mer frequency, TF over GST control), the binding signal [2] was 1.22 fold enrichment (6-mer frequency, TF over GST control) and the binding signal [3] was 1.25 fold enrichment (6-mer frequency, TF over GST control). The binding signal [4] was 1.24 fold enrichment (6-mer frequency, TF over GST control), the binding signal [5] was 1.28 fold enrichment (6-mer frequency, TF over GST control) and the binding signal [6] was 1.3 fold enrichment (6-mer frequency, TF over GST control). The binding signal [7] was 1.2 fold enrichment (6-mer frequency, TF over GST control), the binding signal [8] was 1.29 fold enrichment (6-mer frequency, TF over GST control) and the binding signal [9] was 1.22 fold enrichment (6-mer frequency, TF over GST control). For the same sequence, the binding signal [10] was 1.2 fold enrichment (6-mer frequency, TF over GST control), the binding signal [11] was 1.23 fold enrichment (6-mer frequency, TF over GST control) and the binding signal [12] was 1.49 fold enrichment (6-mer frequency, TF over GST control). The binding signal [13] was 1.24 fold enrichment (6-mer frequency, TF over GST control), the binding signal [14] was 1.29 fold enrichment (6-mer frequency, TF over GST control) and the binding signal [15] was 1.32 fold enrichment (6-mer frequency, TF over GST control). The binding signal [16] was 1.1 fold enrichment (6-mer frequency, TF over GST control), the binding signal [17] was 1.23 fold enrichment (6-mer frequency, TF over GST control) and the binding signal [18] was 1.18 fold enrichment (6-mer frequency, TF over GST control). The binding signal [19] was 1.29 fold enrichment (6-mer frequency, TF over GST control).
